High-throughput results deposited in PubChem by National Center for Advancing Translational Sciences (NCATS).
Many of the other results were omitted from the sample, so hits are more common in it than they were.
HT1080 IDH1KD tx = qHTS for induction of synthetic lethality in tumor cells producing 2HG: qHTS for the HT-1080-IDH1KD cell line; hit rate 2% among 360,000; Potency, µM (doses to about 46.1 µM), hits mostly cytotoxic; HT-1080 IDH1 knockdown viability, ATP luminescence, 48 h; AID 686971, 2013
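Assay cells: HT-1080 with IDH1 knockdown, 750 per well, RPMI/5% FBS. Exposure: 48 h at 37 °C following 2 h pre-incubation. Read: CellTiter-Glo luminescence; fitted concentration-response, curve class assigned.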
ALOX12 inh = Primary qHTS assay for inhibitors of human arachidonate 12S-lipoxygenase (ALOX12): Round 2 | purified 12hLO, xylenol orange hydroperoxide absorbance | Potency, µM (series often up to 108 µM), usual class: inhibitors | hit rate 1.1% among 580,000
Target sequence (P18054 whole entry, looked up): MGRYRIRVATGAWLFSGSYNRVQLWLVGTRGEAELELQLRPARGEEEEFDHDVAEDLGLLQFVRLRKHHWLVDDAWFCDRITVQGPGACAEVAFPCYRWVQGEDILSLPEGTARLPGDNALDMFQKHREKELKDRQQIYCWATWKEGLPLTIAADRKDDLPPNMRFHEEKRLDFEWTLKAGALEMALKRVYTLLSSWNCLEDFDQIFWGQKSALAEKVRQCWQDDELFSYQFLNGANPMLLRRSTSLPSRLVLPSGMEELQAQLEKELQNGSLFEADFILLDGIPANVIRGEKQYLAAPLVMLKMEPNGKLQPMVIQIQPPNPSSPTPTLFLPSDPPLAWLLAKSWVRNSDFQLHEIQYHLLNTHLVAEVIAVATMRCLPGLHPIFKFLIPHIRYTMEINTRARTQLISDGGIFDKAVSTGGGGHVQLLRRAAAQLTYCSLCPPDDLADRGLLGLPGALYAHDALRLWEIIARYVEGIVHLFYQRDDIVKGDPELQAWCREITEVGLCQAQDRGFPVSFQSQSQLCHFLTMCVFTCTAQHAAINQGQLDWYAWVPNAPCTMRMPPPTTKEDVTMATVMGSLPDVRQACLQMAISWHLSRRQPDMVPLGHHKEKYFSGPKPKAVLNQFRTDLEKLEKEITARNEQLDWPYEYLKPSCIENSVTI
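Purified human 12hLO (150 nM final) in 25 mM Hepes, 0.01% Triton X-100, pH 7.0 was preincubated 15 min at room temperature with compound. Then 40 uM arachidonic acid was added, 30 min. Hydroperoxide was read by Fe-XO absorbance ratio 573/405 nm.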
IL1B secr inh = qHTS for Inhibitors of Inflammasome Signaling: IL-1-beta AlphaLISA Primary Screen | THP-1 LPS/ATP IL-1B secretion, AlphaLISA, 16 h; active compounds read low | activity change, % at 57.5 µM | hit rate 4.7% among 360,000 | AID 743279, 2014; in the data active = activity change below about -50%; inconclusive = mostly about -30% to -49%
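THP-1 cells pretreated 1 hr with compounds (up to 57.5 uM final), then stimulated with LPS (250 ng/mL final) plus ATP (1.25 mM final); secreted IL-1B measured by AlphaLISA after 16 hr, decreased signal indicating inhibition.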
TDP1 cell CPT = qHTS for Inhibitors of human tyrosyl-DNA phosphodiesterase 1 (TDP1): qHTS in cells in presence of CPT; AID 686979, 2013; chicken DT40 Tdp1-/-;hTDP1 cells + 20 nM CPT, ATP luminescence, 48 h; hit rate 12% among 420,000; Potency, µM (series often up to 46.2 µM), usual class: inhibitors; note: nearly all actives have a fitted effect of over 55% in size
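Chicken DT40 Tdp1-/- cells complemented with human TDP1, 400 cells/well, exposed to compounds plus 20 nM camptothecin for at least 48 h at 37 C; viability read as ATP content by CellTiter-Glo luminescence.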
HT1080-NT tox = qHTS for induction of synthetic lethality in tumor cells producing 2HG: qHTS for the HT-1080-NT fibrosarcoma cell line; HT-1080-NT fibrosarcoma viability, CellTiter-Glo ATP luminescence, 48 h; Potency, µM (series often up to 46.1 µM), hits mostly cytotoxic; hit rate 1.6% among 360,000;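 note: NT is the 2HG producing partner of a matched IDH1 knockdown line; nearly all actives have a fitted effect of over 55% in size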
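Viability by CellTiter-Glo luminescence after 48 h compound exposure at 37C of HT-1080-NT cells (750/well, RPMI, 5% FBS). % activity scaled between DMSO wells and medium-only wells, then curve-fitted and categorized by curve class.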
DT40 TDP1 no CPT = qHTS for Inhibitors of human tyrosyl-DNA phosphodiesterase 1 (TDP1): qHTS in cells in absence of CPT; hit rate 15% among 420,000; AID 686978, 2013; Potency, µM (highest dose often 46.2 µM), most hits filed as inhibitors; DT40 Tdp1-/- hTDP1 cells, no CPT, ATP luminescence, 48 h; note: nearly all actives have a fitted effect of over 55% in size
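No-CPT arm: Tdp1-/-;hTDP1 DT40 cells (400/well) plus compounds, incubated ≥48 hr at 37 °C. Readout CellTiter-Glo luminescence.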
Numbers stand for hits; – = inactive; ? = inconclusive; · = no result shown; [ ] = another dose, or the depositor's remark. Unless noted, calls come from the whole dose curve; as a rule, active = well fitted curve in the direction sought with a large enough effect; inconclusive = small, poorly fitted or top-dose-only effect, or another doubt; inactive = no such curve, though single readings can be large; an effect the other way counts as inactive or inconclusive.

SMILES | HT1080 IDH1KD tx | ALOX12 inh | IL1B secr inh | TDP1 cell CPT | HT1080-NT tox | DT40 TDP1 no CPT
CC(Cc1ccccc1Sc1ccccc1O)N(C)C (stereo not drawn) | ? | – | – | ? | ? | 12µM
O=c1[nH]sc2cc(F)ccc12 | ? | 39.8µM | -107.6 | 1.84µM | ? | 2.31µM
CSCC(=O)Nc1ccc2n(c1=O)C[C@H]1C[C@@H]2CN(C(=O)c2ccccc2)C1 | · | – | · | · | · | ·
CCOc1cc(CN2CCN(C(=O)Cc3ccccc3)CC2)ccc1OC | – | 0.5µM | – | – | – | ?
Cc1c(CC(=O)N2CCN(Cc3ccccc3)CC2)c(=O)oc2cc(O)ccc12 | · | – | · | · | · | ·
O=C(Cc1ccccc1)N1CCC(C(=O)O)(c2ccccc2)CC1 | · | –[6.33 µM] | · | · | · | ·
Cc1cc(C(=O)CS(=O)(=O)c2ccccc2)cc(C)c1OC(=O)N(C)C | – | – | – | ? | – | 18µM
C[C@H]1CCCC=CC2C[C@H](O)C[C@@H]2[C@H](O)C=CC(=O)O1 (stereo partly drawn) | · | – | · | 0.0282µM | · | 0.15µM
c1ccc(Nc2cc3c(cn2)CN(CC2CC2)CCN3)cc1 | · | – | · | · | · | ·
C/C(=N\NC(N)=S)C12CC3CC(CC(C3)C1)C2 | 6.3µM | ? | ? | 23µM | 5µM | 15µM
O=c1ccc(-c2ccccc2F)c2n1C[C@H]1C[C@@H]2CN(Cc2ccc(CO)o2)C1 | · | – | · | · | · | ·
CC(Cc1ccccc1)NC(=O)c1ccc(N)cc1 (stereo not drawn) | – | – | – | – | – | –
c1ccc2c(c1)Sc1ccccc1N2C[C@@H]1CN2CCC1CC2 | · | · | · | – | · | –
C=C[C@H]1CN2CC[C@H]1C[C@@H]2CNCc1ccc(SC)cc1 | · | – | · | · | · | ·
COC(=O)C1=C(c2ccc(F)cc2OCc2ccccc2)C[C@@H]2CC[C@H]1N2C(=O)NCc1ccco1 | – | ? | – | ? | – | ?
Cc1ccc(NC(=O)c2cnc3sc(N4CCOCC4)nn3c2=O)cc1N(C)C | · | – | · | 15µM | · | 21µM
C=CCc1cc(C)ccc1OCCCC(C(=O)OCC)C(=O)OCC | – | – | – | – | – | ?
CC(=O)O[C@@]12CO[C@H]1C[C@H](O)[C@@]1(C)C(=O)[C@H](O)C3=C(C)[C@@H](O)C[C@@](O)([C@@H](OC(=O)c4ccccc4)[C@@H]21)C3(C)C | · | – | · | · | · | ·
CCCCc1cn(C[C@H]2C[C@@H]3CCN2C[C@@H]3C(=O)NCc2ccc(F)cc2)nn1 | · | – | · | · | · | ·
CCOC(=O)c1ccc(NC(=O)c2nc[nH]c2C(=O)NCCNC(=O)c2[nH]cnc2C(=O)Nc2ccc(C(=O)OCC)cc2)cc1 | – | – | – | 2.91µM | – | 3.66µM
CC1CCC(c2nnnn2-c2ccccc2)(N2CCOCC2)CC1 (stereo not drawn) | · | – | · | · | · | ·
O=C1NCCCCCCN(Cc2ccncc2)[C@@H]2CN(C(=O)COc3ccccc3)CC[C@@H]12 | · | – | · | · | · | ·
COc1ccccc1NC(=O)N1C[C@@H]2C[C@H](C1)c1c(-c3cccs3)ccc(=O)n1C2 | · | – | · | · | · | ·
O=C1NC(=O)N(Cc2ccccc2)C(=O)/C1=C\c1ccco1 | – | ? | – | 20.6µM | – | 13µM
Cc1cccc(CCNCc2cc3cccc(C)c3[nH]c2=O)c1 | ? | – | – | 8.2µM | – | 13µM
SMILES | HT1080 IDH1KD tx | ALOX12 inh | IL1B secr inh | TDP1 cell CPT | HT1080-NT tox | DT40 TDP1 no CPT
COc1ccc(C(Nc2cccc([N+](=O)[O-])c2)P(=O)(OC(C)C)OC(C)C)cc1 (stereo not drawn) | – | – | – | 16µM | – | 16µM
CCCS(=O)(=O)NC[C@H]1C[C@@H]2CCN1C[C@@H]2CC | · | – | · | · | · | ·
C=CCN1CCN(c2cccc(C(F)(F)F)c2)CC1 | · | – | · | · | · | ·
Cc1ccc(S(=O)(=O)CC(=O)c2cc(C)c(OC(=O)N(C)C)c(C)c2)cc1 | – | – | – | ? | – | ?
Cc1ccc(-c2cc(-c3ccccc3)cc(-c3ccccc3)[n+]2-c2ccccc2)cc1 | 12µM | ? | -100 | 1.6µM | ? | 0.92µM
O=C(NC1CCCCC1)[C@H]1CN2CC[C@H]1C[C@@H]2Cn1cc(C2(O)CCCC2)nn1 | · | – | · | · | · | ·
Cn1nc(C2CCCCC2)cc1[C@H]1CN2CC[C@H]1C[C@@H]2CNC(=O)Nc1cccc(C#N)c1 | · | – | · | · | · | ·
O=C(Nc1cccc2ccccc12)N1Cc2ccccc2-n2nncc2C1 | – | – | – | – | – | ?
CCCn1c(C)c(C(=O)OCc2ccccc2)c2cc(O)ccc21 | · | 35µM | · | · | · | ·
O=C(c1ccccc1F)c1cn(CC(=O)N2CCOCC2)c2ccccc12 | – | – | – | – | – | –
COC(=O)C1=C(c2cc3ccccc3o2)C[C@@H]2CC[C@H]1N2C(=O)N1CCC(C)CC1 | – | – | – | 4.61µM | – | 2.91µM
CC(C)C(=O)Nc1ccc([N+](=O)[O-])c(C(F)(F)F)c1 | – | – | – | 13µM | – | 13µM
CCC(c1nnnn1-c1ccc2c(c1)OCCO2)N1CCC(n2c(=O)[nH]c3ccccc32)CC1 (stereo not drawn) | ? | ? | – | 10.3µM | ? | 9.2µM
CC(=O)O[C@@H]1/C=C/[C@](C)(O)C[C@@H](C)C/C=C/[C@H]2[C@@H]3O[C@]3(C)[C@@H](C)[C@H]3[C@H](Cc4ccccc4)NC(=O)[C@@]312 | ? | · | – | 0.52µM | – | 0.46µM
Cc1nc(-c2ccccc2Br)cc([C@H]2CN3CC[C@H]2C[C@@H]3CNC(=O)Nc2ccccc2)n1 | · | 11.2µM | · | · | · | ·
COc1ccc(CN2C(=O)NC(=O)/C(=C/c3ccoc3)C2=O)cc1 | – | ? | – | ? | – | ?
CN1C(=O)N(C)C(=O)C(CCc2ccncc2)(Cc2ccc3c(c2)OCO3)C1=O | ? | – | – | ? | – | 16µM
O=C(c1cccs1)N1CC(CO)C2(CCNCC2)C1 (stereo not drawn) | · | – | · | · | · | ·
CC(C)NC(=O)N1Cc2cc(C(=O)NC3CCCCC3)nc(-c3cccc(-c4cccnc4)c3)c2[C@@H]1CCO | – | – | ? | 12µM | – | 10µM
COc1ccc(CN2CCN(Cc3ccccc3OC)CC2)cc1 | – | ? | – | – | – | ?
CCOc1ccc(-c2c(C)n(-c3ccc(OCC)cc3)c3[n+]2CCCCC3)cc1 | ? | – | -92.3 | 0.206µM | 14.6µM | 0.164µM
CCCn1c(=O)n(C)c(=O)c2c(SCC(=O)NC34CC5CC(CC(C5)C3)C4)nc(CC(C)C)nc21 | – | – | – | 14.6µM | – | ?
